# Shiga toxin inh = A qHTS for Small Molecule Inhibitors of Shiga Toxin. Vero cells, Shiga toxin protein synthesis inhibition reporter. inhibition, % at 38.7 µM. actives 9.2% (n = 290,000). AID 2315, 2010; in the data active means inhibition mostly above about 28%, no sharp cut-off; inactive means mostly below about 43%; further: 0% is about no effect
# Pf growth 48h = Primary qHTS for delayed death inhibitors of the malarial parasite plastid, 48 hour incubation; P. falciparum luciferase growth in erythrocytes, 48 h; actives 5.9% (n = 310,000); Potency, µM (doses to about 28.7 µM), inactives show at the top dose activity change, negative = inhibition, hits mostly inhibitors; further: potency means the concentration at half of the fitted maximal effect; on the % scale 0 is the no-effect control and ±100 the full control effect
#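 Luciferase-expressing parasites in RBCs, 2% Hct / 0.1% parasitemia final; RPMI 1640 + 0.5% Albumax; 37 C, 5% CO2, one generation; luminescence read-out, lower signal = inhibition.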
# NS1 function inh = qHTS Assay for Inhibitors of Influenza NS1 Protein Function. Potency, µM (highest dose often 46.1 µM), for inactives: top-dose activity, positive = more growth. actives 0.4% (n = 270,000). AID 2326, 2010; calls by dose curve; further: potency means the concentration at half of the fitted maximal effect; actives are rising curves; nearly all actives have a fitted effect of over 50% in size
#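 Compounds were scored for reversing the slow growth caused by influenza A NS1 in S. cerevisiae, measured by optical density at 600 nm. Assay medium contained 2% galactose at pH 6.0; NS1-free yeast of the same strain were the positive control.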
# Giardia FBPA inh = qHTS Assay for Inhibitors of Fructose-1,6-bisphosphate Aldolase from Giardia Lamblia; A8B2U2; purified Giardia FBPA; Potency, µM (top dose mostly 59.6 µM), for the others: top-dose activity, negative = inhibition, most hits filed as inhibitors; actives 0.71% (n = 290,000); further: potency means the concentration at half of the fitted maximal effect; on the % scale 0 is the no-effect control and ±100 the full control effect; nearly all actives have a fitted effect of over 55% in size
# Target sequence (A8B2U2 whole entry, looked up): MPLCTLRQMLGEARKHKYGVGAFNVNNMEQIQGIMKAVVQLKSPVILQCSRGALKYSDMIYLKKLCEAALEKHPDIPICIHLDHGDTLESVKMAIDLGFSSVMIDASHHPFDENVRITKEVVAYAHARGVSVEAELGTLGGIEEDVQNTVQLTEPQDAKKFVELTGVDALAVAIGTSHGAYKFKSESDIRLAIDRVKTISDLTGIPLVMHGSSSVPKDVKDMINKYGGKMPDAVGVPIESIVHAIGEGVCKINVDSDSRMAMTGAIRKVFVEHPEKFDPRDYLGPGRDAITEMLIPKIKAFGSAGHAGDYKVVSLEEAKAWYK
#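 40 nM FBPA preincubated 10 min at RT with compound (up to 57.5 uM final), then substrate plus GAPDH/TPI/NAD/arsenate coupling and diaphorase/resazurin added. Fluorescence read after 20 min at RT, 525/598 nm.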
# Pf growth 96h = Primary qHTS for delayed death inhibitors of the malarial parasite plastid, 96 hour incubation; P. falciparum luciferase reporter growth, 96 h; Potency, µM (titrated, usually from 28.7 µM), without a hit: at the highest dose activity change, negative = inhibition, most hits filed as inhibitors; actives 6.9% (n = 320,000); AID 504834, 2011; further: potency means the concentration at half of the fitted maximal effect; on the % scale 0 is the no-effect control and ±100 the full control effect
#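 Parasite growth measured via integrated firefly luciferase reporter in P. falciparum. Infected erythrocytes at 2% hematocrit, 0.05% parasitemia final were treated 96 hours at 37 C under 5% CO2, and luminescence was read.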
# Cycloheximide cs = Cycloheximide Counterscreen for Small Molecule Inhibitors of Shiga Toxin; cell reporter, cycloheximide protein synthesis inhibition counterscreen; max response, %; actives 12% (n = 300,000); AID 2314, 2010; in the data active means max response mostly above about 13%, no sharp cut-off; inactive means mostly below about 14%; further: read at 38.3 µM for the half of the compounds with a filed dose; 0% is about no effect
# An asterisk follows results filed as active; i = inactive; ? = inconclusive; nt = not tested or not shown; [ ] = remark or other dose. Compounds with a hit are over-represented: about 21% of the library has one in this group of screens. Unless noted, the call rests on the fitted dose curve; in most records, active means well fitted curve in the direction sought with a large enough effect; inconclusive means small, poorly fitted or top-dose-only effect, or another doubt; inactive means no such curve, though single readings can be large; an effect the other way counts as inactive or inconclusive.
SMILES,Shiga toxin inh,Pf growth 48h,NS1 function inh,Giardia FBPA inh,Pf growth 96h,Cycloheximide cs
CCc1ccccc1Nc1nc(N)nc(COC(=O)C2CCN(C(=O)c3ccc(F)cc3)CC2)n1,nt,11.7µM*,nt,nt,?,nt
CCOc1ccc(-c2n[nH]c(C)c2Oc2ccc(OC)cc2)c(O)c1,5.4,13.1µM*,-182.9%,?,nt,13.7
CC1(C)OC(=O)N(c2ccccc2)C12C=Cc1cc(Br)ccc1O2 (stereo unspecified),-13.3,?,-75.6%,0.3%,nt,-2.5
Cn1c(=NCC(O)COc2ccccc2)sc2ccccc21 (stereo unspecified),22.6,27.8%,-10.2%,0.0%,12.4%,17.7
COc1ccccc1NC(=O)c1c(Nc2ccccc2C)sc(C(=O)Nc2cccc(Cl)c2)c1N,9.3,?,?,0.0%,10.4µM*,-1.4
COc1ccc(-n2cc(CNCCCn3ccnc3)c(-c3ccccc3Cl)n2)cc1,-5.9,1.47µM*,1.2%,9.2%,20.0%,0.5
COc1ccc(-c2cc(C(=O)Nc3ccc(S(N)(=O)=O)cc3)c3ccccc3n2)cc1OC,2.7,6.1%,10.2%,-3.8%,?,-1.6
Cn1c(-c2ccc3nc(N)sc3c2)nc2cc(N)ccc21,5.9,nt,2.3%,2.6%,nt,20.6*
O=C1CCC/C1=C\c1ccccc1,2.5,0.2%,nt,15.2%,18.1%,11.4
O=C(Nc1ccccc1Oc1ccccc1)C1=COCCO1,-4.0,-26.1%,-11.1%,10.6%,-23.9%,7.2
Cc1nn(-c2ccccc2)c(NC(=O)NS(=O)(=O)c2ccc(Cl)cc2)c1C#N,-3.6,nt,nt,11.3%,nt,-8.0
CC1(C)CC(=O)C=C(NNC(=O)C2CCCCC2)C1,6.5,-3.5%,6.8%,2.1%,-10.6%,2.5
COc1ccccc1/C=C/C(=O)NC(=S)NC(C)C,57.0*,11.9%,4.3%,-6.8%,?,16.9*
CCc1ccc(CCC(=O)Nc2ccc(C)cc2C)o1,-3.5,8.6%,3.3%,-0.2%,16.1%,1.2
CC1(C)C(=O)Nc2ccccc2N1C(=O)CSc1ncccn1,-11.3,-11.8%,nt,0.1%,15.2%,0.9
N/C(=N\O)c1ccc(NC(=O)c2cccs2)cc1,109.2*,139.4%,-23.8%,1.6%,3.3%,58.4*
COc1ccccc1CNc1ccnc(-c2ccc3c(c2)OCO3)n1,nt,nt,nt,-20.4%,nt,nt
CCNC(=S)N1CCN(S(=O)(=O)c2ccc(C)cc2)CC1,-13.7,17.8%,-0.5%,25.1%,-11.7%,-3.6
C=CCN1C=CC(=C/C=C(/C#N)C(=O)OCC)C=C1,46.6,444.0%,2.5%,-15.0%,i,34.1*
Cc1ccccc1CC(=O)Nc1ccc(S(=O)(=O)N2CCN(C)CC2)cc1,-36.7,-6.6%,6.6%,nt,?,4.9
CC(N=Cc1ccccc1O)c1ccccc1 (stereo unspecified),-21.9,-2.6%,7.5%,10.7%,nt,-3.1
CC(=O)Nc1sc2c(c1C(c1ccc(Cl)cc1)N1CCOCC1)CCCC2 (stereo unspecified),-17.2,nt,19.3%,-3.3%,1.31µM*,-6.5
CNc1nc(-c2ccc3c(c2)CCN3C(=O)c2ccc(F)cc2)cs1,91.4*,19.9%,4.0%,-10.9%,?,44.9*
CN(C(=O)COC(=O)C1COc2ccccc2O1)C1(C#N)CCCCC1 (stereo unspecified),nt,-0.3%,nt,nt,22.0%,nt
CCOC(=O)COn1c(=O)c(-c2ccccc2)[n+]([O-])c2ccccc21,16.7,nt,-0.7%,-4.0%,5.6%,3.2
SMILES,Shiga toxin inh,Pf growth 48h,NS1 function inh,Giardia FBPA inh,Pf growth 96h,Cycloheximide cs
O=C(CNC(=O)c1cccc(F)c1)N/N=C/c1cc(Br)ccc1OC(=O)/C=C/c1ccco1,14.2,13.1µM*,6.7%,-19.8%,13.1µM*,-1.9
Cc1ccccc1Cn1nc(C)c(NC(=O)c2noc3c2CC(C(C)(C)C)CC3)c1C (stereo unspecified),-2.8,?,-88.1%,-4.3%,67.9%,-3.5
CC1(C)COC(/C=C/c2ccc([N+](=O)[O-])cc2)=N1,83.9*,?,-32.2%,5.6%,-9.9%,55.7*
Nc1nnnn1CC(=O)N/N=C/C=C/c1ccccc1,23.7,8.8%,3.8%,1.1%,0.5%,-2.0
CCCN(CCC)S(=O)(=O)c1ccc(Cl)c(OC)c1,-3.5,-7.1%,nt,5.0%,33.7%,-1.9
S=C(NC1CCCCC1)NN(c1ccccc1)c1ccccc1,13.2,11.7µM*,-8.5%,-0.8%,2.94µM*,13.2
O=C(CCc1ccccc1)Nc1cccnc1,104.3*,-2.4%[0.00184 µM],1.5%,4.1%,48.6%,13.4*
CCN1CCN(c2cc(=O)n(Cc3ccc(F)cc3)c(=O)[nH]2)CC1,-0.5,38.2%,nt,-0.5%,58.2%,7.3
C=CCn1c(SCC(=O)NC2CCCC2)nc2sc(C)cc2c1=O,nt,-1.4%,nt,nt,6.57µM*,nt
COc1cc(C(=O)Nc2ccn(C)n2)ccc1OC(F)F,nt,70.6%,nt,nt,87.6%,nt
CC(C(=O)OCC(=O)N(C)C1(C#N)CCCCC1)N1C(=O)c2ccccc2C1=O (stereo unspecified),nt,-13.2%,nt,nt,-1.2%,nt
O=C(O)Cc1cccnc1,nt,nt,-1.4%,nt,nt,nt
CC(C)C(NC(=O)C(C)N1C(=O)c2ccccc2C1=O)c1ccccc1 (stereo unspecified),-10.3,17.0%,2.8%,-2.2%,19.7%,-0.6
COCCn1c(C)cc(C(=O)COC(=O)C23CC4CC(CC(O)(C4)C2)C3)c1C,57.1*,144.7%,0.0%,8.7%,141.6%,38.0*
CCOCCCNC(=O)C(NC(=O)c1ccc(NC(C)=O)cc1)c1ccc(Cl)cc1 (stereo unspecified),-12.7,6.4%,0.4%,0.3%,?,1.3
O=C(c1ccc(COc2ccccc2Br)o1)N1CCCCCC1,31.6*,-2.6%,-2.1%,2.7%,-2.1%,26.4*
CC(C)c1cc(NC(=O)CCl)on1,10.0,3.29µM*,nt,-9.1%,?,-1.2
CN(Cc1ccon1)C(=O)CCc1nnc(Cc2ccc(-c3ccccc3)cc2)o1,36.8*,-2.3%,-7.0%,2.1%,17.4%,23.5*
O=C(Nc1cc([N+](=O)[O-])ccc1C(=O)NCCN1CCOCC1)c1ccccc1,-23.4,2.1%,3.3%,nt,-6.6%,-1.1
COc1cc(OC)cc(C(=O)Oc2c(CN3CCOCC3)cc(Cl)c3cccnc23)c1,35.5,1.47µM*,-3.5%,?,0.928µM*,8.0*
Oc1ccc(/C=N/N=C/c2ccc(O)cc2)cc1,115.1*,?,-1.2%,0.4%,7.6%,50.0*
COc1ccc(CN2CCNC(=O)C2CC(=O)NC2CCC2)c(OC)c1 (stereo unspecified),-2.0,6.7%,9.6%,nt,14.7µM*,-1.7
